Molecules are shown by their SMILES. About 3,300 (8.5%) of roughly 39,000 compounds were called active. What follows is part of a selection rich in actives, with near analogues and random picks from the rest.

In the experiment the test system is HepG2. The experiment is described as follows: cytotoxicity call (relative viability < 0.9). The settings on record: 10 µM.
Consider `C[C@@H]1CCCCO[C@H](CN(C)CC2CCCCC2)[C@H](C)CN([C@@H](C)CO)C(=O)c2cc(NC(=O)C3CCCCC3)ccc2O1`, for which the cytotoxicity call was “inactive”.
To `C[C@H](CO)N1C[C@H](C)[C@H](CN(C)S(=O)(=O)c2cccs2)OCCCC[C@H](C)Oc2ccc(NC(=O)CCC(F)(F)F)cc2C1=O` belongs “inactive”; to `C[C@@H]1CN([C@@H](C)CO)C(=O)c2cc(NC(=O)CCCN(C)C)ccc2O[C@@H]1CN(C)Cc1ccc(C(=O)O)cc1`, “inactive”; to `C[C@@H]1CN([C@H](C)CO)C(=O)c2cccc(NC(=O)Nc3ccc(C(F)(F)F)cc3)c2O[C@@H]1CN(C)S(C)(=O)=O`, “inactive”.
In the case of `C[C@@H]1CCCCO[C@H](CN(C)S(=O)(=O)c2cccs2)[C@@H](C)CN([C@H](C)CO)C(=O)c2cc(NC(=O)Nc3ccc(F)cc3)ccc2O1`, the cytotoxicity call was “inactive”.
To `CC(C)NC(=O)Nc1ccc2c(c1)C(=O)N([C@H](C)CO)C[C@@H](C)[C@H](CN(C)Cc1ccc(C(F)(F)F)cc1)OCCCC[C@@H](C)O2` belongs “active”; to `COc1ccc(NC(=O)Nc2cccc3c2O[C@H](CN(C)Cc2ccc(C(=O)Nc4ccccc4N)cc2)[C@H](C)CN([C@@H](C)CO)C3=O)cc1`, “inactive”.
Turning to `C[C@H]1CN([C@@H](C)CO)C(=O)c2cccc(NC(=O)Nc3ccc(C(F)(F)F)cc3)c2O[C@H]1CN(C)C(=O)Nc1ccc(F)cc1`, the cytotoxicity call was “active”.
To `C[C@@H]1CCCCO[C@@H](CN(C)S(=O)(=O)c2cccs2)[C@H](C)CN([C@@H](C)CO)C(=O)c2cc(NC(=O)Nc3ccccc3)ccc2O1` belongs “inactive”; to `C[C@@H]1CN([C@H](C)CO)C(=O)c2cc(-c3cccc(C(=O)N(C)C)c3)cnc2O[C@H]1CN(C)S(=O)(=O)c1cccc(F)c1`, “inactive”.
To `CC(C)NC(=O)N(C)C[C@H]1Oc2ccc(NC(=O)Nc3ccc4c(c3)OCO4)cc2CC(=O)N([C@H](C)CO)C[C@H]1C` belongs “inactive”.
On to `Cn1c(=O)[nH]c2ccccc21`, for which the cytotoxicity call was “inactive”.
To `CN(C)CCCNC(=O)C[C@@H]1CC[C@@H]2[C@H](COC[C@H](O)CN2S(=O)(=O)c2ccc(Cl)cc2)O1` belongs “inactive”.
The value for `C[C@@H]1CN([C@H](C)CO)C(=O)Cc2cc(NC(=O)c3ccncc3)ccc2O[C@H]1CN(C)S(=O)(=O)c1cn(C)cn1` was “inactive”; that for `COc1ccc(NC(=O)N(C)C[C@@H]2Oc3ccc(NC(=O)Nc4cccc5ccccc45)cc3CC(=O)N([C@H](C)CO)C[C@H]2C)cc1` was “inactive”.
Turning to `C[C@@H]1CN([C@H](C)CO)C(=O)c2cc(NS(C)(=O)=O)ccc2O[C@@H](C)CCCCO[C@H]1CN(C)Cc1ccc(Cl)c(Cl)c1`, the cytotoxicity call was “active”.
To `C[C@@H]1CN([C@@H](C)CO)C(=O)Cc2cc(NS(C)(=O)=O)ccc2O[C@H]1CN(C)C(=O)Nc1ccc(C(F)(F)F)cc1` belongs “inactive”; to `CC1COC2=C1C(=O)C(=O)c1c2ccc2c1CCCC2(C)C` (centres undefined), “active”; to `C[C@H]1CN([C@@H](C)CO)C(=O)c2c(c3ccccc3n2C)-c2ccccc2CO[C@@H]1CN(C)CC1CCCCC1`, “active”.
The value for `CCOC(=O)c1cc2c(c(-c3cccc(C#CCN(C)C)c3)n1)[C@@H](CCO[Si](C)(C)C(C)(C)C)N([S@](=O)C(C)(C)C)C2` was “active”.
The value for `C[C@@H]1CN([C@H](C)CO)C(=O)c2cc(Br)cnc2O[C@@H]1CN(C)Cc1ccc2c(c1)OCO2` was “inactive”; that for `CCS(=O)(=O)N1C[C@]2(CN(Cc3cccc(c3)Cl)[C@H](CO)c3c2c2ccc(cc2n3C)OC)C1` was “inactive”.
Turning to `C[C@@H]1CN([C@H](C)CO)S(=O)(=O)c2ccc(-c3ccncc3)cc2O[C@H]1CN(C)S(=O)(=O)c1ccccc1F`, the cytotoxicity call was “inactive”.
With `O=C(NC(Cc1cc(=O)[nH]c2ccccc12)C(=O)O)c1ccc(Cl)cc1` (centres undefined), the cytotoxicity call is “active”.
The value for `C[C@@H]1CN([C@@H](C)CO)C(=O)c2cc(NC(=O)Nc3ccc4c(c3)OCO4)ccc2O[C@@H](C)CCCCO[C@@H]1CN(C)S(=O)(=O)c1ccc(F)cc1` was “inactive”; that for `COc1ccc([Si](C)(C)[C@@H]2[C@@H](CC(=O)N(CCO)Cc3ccccc3)O[C@]3(C(=O)N(Cc4cccc(N5CCC5=O)c4)c4ccccc43)[C@H]2C)cc1` was “inactive”.
The value for `C[C@@H]1CCCCO[C@H](CN(C)Cc2ccc(C(=O)Nc3ccccc3N)cc2)[C@@H](C)CN([C@H](C)CO)C(=O)c2cc(N(C)C)ccc2O1` was “inactive”; that for `C[C@H](CO)N1C[C@H](C)[C@@H](CN(C)Cc2ccncc2)Oc2ccc(NC(=O)Cn3cnnn3)cc2C1=O` was “inactive”.
To `COc1cc2ncnc(Oc3cccc(NC(=O)Nc4cc(C(C)(C)C(F)(F)F)on4)c3)c2cc1OC` belongs “inactive”; to `COc1ccc(S(=O)(=O)N(C)C[C@H]2Oc3ccc(NC(=O)c4ccncc4)cc3CC(=O)N([C@H](C)CO)C[C@H]2C)cc1`, “inactive”.
Consider `COCCNC(=O)C[C@H]1CC[C@@H](NS(=O)(=O)c2ccc(C)cc2)[C@@H](CO)O1`, for which the cytotoxicity call was “inactive”.
To `O=C(C[C@@H]1CC[C@@H]2[C@H](COC[C@@H](O)CN2C(=O)c2ccc3c(c2)OCO3)O1)NCCN1CCCCC1` belongs “inactive”; to `C[C@@H]1CCCCO[C@@H](CN(C)Cc2ccccc2)[C@@H](C)CN([C@H](C)CO)C(=O)c2cc(NS(=O)(=O)c3ccc(Cl)cc3)ccc2O1`, “inactive”.
To `CC(C)NC(=O)Nc1ccc2c(c1)CC(=O)N([C@H](C)CO)C[C@@H](C)[C@H](CN(C)S(=O)(=O)c1ccccc1)O2` belongs “inactive”; to `Nc1ccc([C@@H](O)[C@@H](O)CO)cc1`, “inactive”; to `NC(=O)c1ccc[n+](C2OC(COP(=O)([O-])OP(=O)(O)OCC3OC(n4cnc5c(N)ncnc54)C(O)C3O)C(O)C2O)c1` (centres undefined), “inactive”.
With `CN(C)CCCNC(=O)C[C@@H]1CC[C@@H]2[C@H](COc3ccc(NC(=O)c4ccccc4F)cc3C(=O)N2C)O1`, the cytotoxicity call is “inactive”.
With `O=C(CN1CCOCC1)N/N=C/c1ccc([N+](=O)[O-])o1`, the cytotoxicity call is “inactive”.
Turning to `C[C@H](CO)N1C[C@H](C)[C@H](CN(C)C(=O)Nc2ccc(C(F)(F)F)cc2)Oc2ccc(NC(=O)Nc3ccc(F)cc3)cc2CC1=O`, the cytotoxicity call is “inactive”.
Regarding `COC(=O)c1cc(-c2ccccc2)c(=O)n2c1N(C)[C@@]1(COCc3ccc(OC)cc3)Oc3ccccc3[C@@H]2[C@H]1CO[Si](C)(C)C(C)(C)C`, the cytotoxicity call was “inactive”.
For `C[C@@H]1CCCCO[C@@H](CN(C)C(=O)CCC(F)(F)F)[C@@H](C)CN([C@H](C)CO)C(=O)c2cc(NC(=O)Nc3ccc(F)cc3)ccc2O1`, the cytotoxicity call was “inactive”.
To `C[C@H](CO)N1C[C@H](C)[C@@H](CN(C)Cc2ccc(C(F)(F)F)cc2)Oc2c(NC(=O)NC3CCCCC3)cccc2C1=O` belongs “inactive”; to `O=C(CO)c1ccccc1`, “inactive”; to `C[C@@H]1CN([C@H](C)CO)C(=O)c2cc(NC(=O)Nc3ccccc3)ccc2O[C@H]1CN(C)Cc1ccc(Cl)c(Cl)c1`, “inactive”.
Regarding `C[C@@H]1CN([C@H](C)CO)C(=O)c2cc(NC(=O)c3ccccc3)ccc2O[C@@H](C)CCCCO[C@@H]1CN(C)CC1CCCCC1`, the cytotoxicity call is “inactive”.
Regarding `OCc1c[nH]c2ccccc12`, the cytotoxicity call is “active”.
The value for `O=C(OCc1ccccc1)c1cccnc1` was “active”.
To `C[C@@H]1CCCCO[C@@H](CN(C)C(=O)CCC(F)(F)F)[C@@H](C)CN([C@H](C)CO)C(=O)c2cc(NS(=O)(=O)c3ccc(F)cc3)ccc2O1` belongs “inactive”; to `COc1cccc(OC[C@@H](O)CN(CCO)CCO)c1`, “inactive”; to `C[C@H](CO)N1C[C@H](C)[C@H](CN(C)C(=O)Nc2ccc(C(F)(F)F)cc2)Oc2c(NC(=O)Nc3ccc(C(F)(F)F)cc3)cccc2C1=O`, “active”.

Values taken from the antibiotic and cytotoxicity screens of Wong et al. (2023).
